Test results taken from PubChem BioAssay (NCI).
This is part of a sample that, as a whole, favours compounds with a hit. Of some 83,000 tested, about 20% had one in any assay.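 Values shown are percent growth following 48 h exposure of cells in 96-well plates to a single concentration of compound; below 10 was considered active.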 Activity calls are given as the source filed them.

system: HCC-2998 colon; test: NCI-60 one-dose screen, 48 h (100 = growth as untreated, 0 = no growth, -100 = all killed); conditions: 10 µM

SMILES	growth
COc1ccc(-c2cc(C(=O)N=Nc3c(O)[nH]c4ccc(Br)cc34)c3ccccc3n2)cc1	23.4% (inactive)
CC(=O)c1ccc(Nc2nc(SCCC(C)C)nc(-c3ccc(F)cc3)c2C#N)cc1	83.4% (inactive)
Clc1cccc(N/N=C/c2c[nH]c3ccccc23)n1	30.2% (inactive)
O=[N+]([O-])c1ccc(-c2nc(-c3ccccc3)c(-c3ccccc3)n2-c2ccc(S(=O)(=O)Nc3ncccn3)cc2)cc1	42.9% (inactive)
O=C(CSc1nnc(-c2ccc3nc(-c4ccc(Cl)cc4)[nH]c3c2)o1)Nc1ccc(Cl)cc1	18.5% (inactive)
CCOC(=O)c1c(CSc2ccccc2)n(C)c2cc(CN(C)C)c(O)c(CN(C)C)c12	12.1% (inactive)
N#Cc1c(NC(=O)c2cccc(C(F)(F)F)c2)sc2c1CCC(O)=C2	36.3% (inactive)
Cc1ccc(-c2nc(Nc3ccc(S(N)(=O)=O)cc3)c3ccccc3n2)cc1	-9.82% (active)
Cc1ccc2nc(COc3ccc(C(=O)NNC(=S)NC(=O)c4ccccc4)cc3)[nH]c2c1	66.1% (inactive)
O=C(CNc1nc(-c2ccccc2)cs1)Nc1cccc([N+](=O)[O-])c1	-99.8% (active)
CC(=O)Nc1ccc(-c2cn(-c3cccc(C(=O)Nc4cccc(OC(F)(F)F)c4)c3)nn2)cn1	110% (inactive)
OCCCNc1oc(-c2ccccc2)nc1[P+](c1ccccc1)(c1ccccc1)c1ccccc1	2.5% (active)
CC(C)Sc1nc(NC2CC2)c(C#N)c(-c2ccccc2)n1	97% (inactive)
OCCNc1oc(-c2ccccc2)nc1[P+](c1ccccc1)(c1ccccc1)c1ccccc1	9.06% (active)
C/C(=C\c1ccc(O)cc1O)c1ccc2ccc(O)cc2[o+]1	61.4% (inactive)
Cc1noc2c(Cc3ccc([N+](=O)[O-])cc3)nn(CC(=O)N/N=C/c3ccc(Cl)cc3)c(=O)c12	70.7% (inactive)
CCOC(=O)CNC(=O)CN(Cc1ccccc1)C(=O)[C@@]1(C)CCC[C@]2(C)[C@H]3CC4C(C(C)C)=C[C@]3(CC[C@H]21)[C@@H]1C(=O)CCC(=O)[C@H]41	37.8% (inactive)
O=C(CSc1nnc(-c2c[nH]c3ccccc23)n1-c1ccccc1)c1ccc(Cl)cc1	78.1% (inactive)
COc1ccc(-c2cc(C(=O)N=Nc3c(O)[nH]c4ccc(F)cc34)c3ccccc3n2)cc1	91.1% (inactive)

SMILES	growth
O=C1Nc2ccc(Cl)cc2/C1=C/c1ccc(OCc2ccccn2)cc1	105% (inactive)
Cc1noc2c(Cc3ccccc3)nn(CC(=O)N/N=C/c3ccc(Cl)cc3)c(=O)c12	79.7% (inactive)
COc1ccc2[nH]c(=O)c(CSc3cccc(N)c3)cc2c1	44.6% (inactive)
COc1ccc(C(=O)/C=C/c2cc(F)cc(C(F)(F)F)c2)cc1S(N)(=O)=O	-89.6% (active)
Nc1cc(-c2cccc(C(=O)NCc3ccc4c(c3)OCO4)c2)ccn1	103% (inactive)
Cc1ccc(/C(N)=N/c2sc(-c3ccccc3)nc2-c2ccccc2)cc1	79.8% (inactive)
CN(C(=O)c1ccc(C(C)(C)C)cc1)c1sc2c(c1C#N)CCC(=O)C2	-4.22% (active)
O=C(NO)c1ccc(CNC(=O)[C@H]2Cc3c([nH]c4ccccc34)[C@H](c3ccccc3)N2)cc1	16.9% (inactive)
COc1ccc2cc([C@H](C)C(=O)NCc3ccccc3)ccc2c1	50.7% (inactive)
Cc1noc2c(Cc3ccccc3)nn(CC(=O)N/N=C/c3ccc(F)cc3)c(=O)c12	67.1% (inactive)
COc1cnc2c(c1)C(=O)c1c-2n(CCCNCCO)c(=O)c2cc(OC)c(OC)cc12	30.3% (inactive)
CN1CCc2c(sc3ncnc(N/N=C/c4cn(-c5ccccc5)nc4-c4ccc(Cl)cc4)c23)C1	5.24% (active)
N#Cc1c(NC(=O)c2ccc(C(F)(F)F)cc2C(F)(F)F)sc2c1CCC(=O)C2	-2.99% (active)
O=C1N/C(=N\c2nccs2)S/C1=C\c1cccs1	40.8% (inactive)
CC(=O)c1ccc(Nc2nc(SC(C)C)nc(-c3ccccc3)c2C#N)cc1	70.2% (inactive)
O=C(CNc1nc(-c2ccccc2)cs1)Nc1ccc([N+](=O)[O-])cc1Cl	7.28% (active)
O=C(NO)c1ccc(Cn2ccc3c(Nc4ccccc4)ncnc32)cc1	-30.1% (active)
O=C(NO)c1ccc(CN2CCN(c3nc(-c4ccccc4)c4ccccc4n3)CC2)cc1	12.6% (inactive)

system: KM12 colon; test: as above; conditions: 10 µM

SMILES	growth
COc1ccc(-c2cc(C(=O)N=Nc3c(O)[nH]c4ccc(Br)cc34)c3ccccc3n2)cc1	23.1% (inactive)
CC(=O)c1ccc(Nc2nc(SCCC(C)C)nc(-c3ccc(F)cc3)c2C#N)cc1	81.8% (inactive)
Clc1cccc(N/N=C/c2c[nH]c3ccccc23)n1	9.99% (active)
O=[N+]([O-])c1ccc(-c2nc(-c3ccccc3)c(-c3ccccc3)n2-c2ccc(S(=O)(=O)Nc3ncccn3)cc2)cc1	30.8% (inactive)
O=C(CSc1nnc(-c2ccc3nc(-c4ccc(Cl)cc4)[nH]c3c2)o1)Nc1ccc(Cl)cc1	-12.8% (active)
CCOC(=O)c1c(CSc2ccccc2)n(C)c2cc(CN(C)C)c(O)c(CN(C)C)c12	40.4% (inactive)
N#Cc1c(NC(=O)c2cccc(C(F)(F)F)c2)sc2c1CCC(O)=C2	23.1% (inactive)
Cc1ccc(-c2nc(Nc3ccc(S(N)(=O)=O)cc3)c3ccccc3n2)cc1	0.051% (active)
Cc1ccc2nc(COc3ccc(C(=O)NNC(=S)NC(=O)c4ccccc4)cc3)[nH]c2c1	49.4% (inactive)
O=C(CNc1nc(-c2ccccc2)cs1)Nc1cccc([N+](=O)[O-])c1	-44% (active)
CC(=O)Nc1ccc(-c2cn(-c3cccc(C(=O)Nc4cccc(OC(F)(F)F)c4)c3)nn2)cn1	30.1% (inactive)
OCCCNc1oc(-c2ccccc2)nc1[P+](c1ccccc1)(c1ccccc1)c1ccccc1	-45.9% (active)
CC(C)Sc1nc(NC2CC2)c(C#N)c(-c2ccccc2)n1	94.7% (inactive)
OCCNc1oc(-c2ccccc2)nc1[P+](c1ccccc1)(c1ccccc1)c1ccccc1	-35.9% (active)
C/C(=C\c1ccc(O)cc1O)c1ccc2ccc(O)cc2[o+]1	22.5% (inactive)
Cc1noc2c(Cc3ccc([N+](=O)[O-])cc3)nn(CC(=O)N/N=C/c3ccc(Cl)cc3)c(=O)c12	69.7% (inactive)
CCOC(=O)CNC(=O)CN(Cc1ccccc1)C(=O)[C@@]1(C)CCC[C@]2(C)[C@H]3CC4C(C(C)C)=C[C@]3(CC[C@H]21)[C@@H]1C(=O)CCC(=O)[C@H]41	77.7% (inactive)
O=C(CSc1nnc(-c2c[nH]c3ccccc23)n1-c1ccccc1)c1ccc(Cl)cc1	78.7% (inactive)
COc1ccc(-c2cc(C(=O)N=Nc3c(O)[nH]c4ccc(F)cc34)c3ccccc3n2)cc1	81.3% (inactive)

SMILES	growth
O=C1Nc2ccc(Cl)cc2/C1=C/c1ccc(OCc2ccccn2)cc1	78.8% (inactive)
Cc1noc2c(Cc3ccccc3)nn(CC(=O)N/N=C/c3ccc(Cl)cc3)c(=O)c12	72.6% (inactive)
COc1ccc2[nH]c(=O)c(CSc3cccc(N)c3)cc2c1	4.43% (active)
COc1ccc(C(=O)/C=C/c2cc(F)cc(C(F)(F)F)c2)cc1S(N)(=O)=O	-82.4% (active)
Nc1cc(-c2cccc(C(=O)NCc3ccc4c(c3)OCO4)c2)ccn1	106% (inactive)
Cc1ccc(/C(N)=N/c2sc(-c3ccccc3)nc2-c2ccccc2)cc1	41.4% (inactive)
CN(C(=O)c1ccc(C(C)(C)C)cc1)c1sc2c(c1C#N)CCC(=O)C2	-6.74% (active)
O=C(NO)c1ccc(CNC(=O)[C@H]2Cc3c([nH]c4ccccc34)[C@H](c3ccccc3)N2)cc1	31.1% (inactive)
COc1ccc2cc([C@H](C)C(=O)NCc3ccccc3)ccc2c1	39.1% (inactive)
Cc1noc2c(Cc3ccccc3)nn(CC(=O)N/N=C/c3ccc(F)cc3)c(=O)c12	86.2% (inactive)
COc1cnc2c(c1)C(=O)c1c-2n(CCCNCCO)c(=O)c2cc(OC)c(OC)cc12	54.5% (inactive)
CN1CCc2c(sc3ncnc(N/N=C/c4cn(-c5ccccc5)nc4-c4ccc(Cl)cc4)c23)C1	21.6% (inactive)
N#Cc1c(NC(=O)c2ccc(C(F)(F)F)cc2C(F)(F)F)sc2c1CCC(=O)C2	-34.2% (active)
O=C1N/C(=N\c2nccs2)S/C1=C\c1cccs1	28.1% (inactive)
CC(=O)c1ccc(Nc2nc(SC(C)C)nc(-c3ccccc3)c2C#N)cc1	82.2% (inactive)
O=C(CNc1nc(-c2ccccc2)cs1)Nc1ccc([N+](=O)[O-])cc1Cl	29.1% (inactive)
O=C(NO)c1ccc(Cn2ccc3c(Nc4ccccc4)ncnc32)cc1	12.1% (inactive)
O=C(NO)c1ccc(CN2CCN(c3nc(-c4ccccc4)c4ccccc4n3)CC2)cc1	18.7% (inactive)
